Measured values taken from PubChem BioAssay (NCI).
About 83,000 compounds went through this panel and 20% of them were active in at least one assay; those are over-represented in the sample as a whole.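 Single-concentration screen, 48 h exposure, 96-well plates. Endpoint: percent growth. Below 10 = active.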 Unmarked numbers belong to inactive results. Calls of active or inactive are those of the source.

What was measured:
Assay in all cases: NCI-60 one-dose screen, 48 h (100 = growth as untreated, 0 = no growth, -100 = all killed)
Details in all cases: 10 µM unless noted
[1] = tested on: NCI-H23 lung
[2] = tested on: NCI-H226 lung
[3] = tested on: NCI-H322M lung
[4] = tested on: HOP-62 NSCLC
[5] = tested on: NCI-H460 lung
[6] = tested on: NCI-H522 lung
[7] = tested on: A549/ATCC NSCLC
[8] = tested on: 786-0 renal
[9] = tested on: COLO 205 colon
[10] = tested on: DU-145 prostate
[11] = tested on: MALME-3M melanoma
[12] = tested on: MDA-MB-231 breast
[13] = tested on: RXF 393 renal
[14] = tested on: SF-268 CNS
[15] = tested on: SF-295 CNS
[16] = tested on: SF-539 CNS
[17] = tested on: UACC-257 melanoma
[18] = tested on: M14 melanoma
[19] = tested on: HOP-92 NSCLC
[20] = tested on: K-562 leukemia

Structure (SMILES) | growth [1] [%] | growth [2] [%] | growth [3] [%] | growth [4] | growth [5] | growth [6] | growth [7] | growth [8] [%] | growth [9] | growth [10] | growth [11] | growth [12] [%] | growth [13] | growth [14] | growth [15] | growth [16] | growth [17] | growth [18] | growth [19] [%] | growth [20]
CC(=O)c1cc(C(=O)c2ccc3c(c2)Sc2ccccc2N3)n2ccccc12 | 24.1 | 32.5 | 24.5 | 21.8% | 2.97% (active) | -28.9% (active) | 10.8% | 22.5 | -55.4% (active) | 1.94% (active) | 53.1% | 17.9 | 7.01% (active) | 29.7% | 8.93% (active) | -38.3% (active) | 51.4% | 20.1% |  | 
Cc1cc2c3ccccc3ccc2[n+]2ccccc12 | 46.4 | 43.4 | 47.2 | 9.19% (active) | 63.1% | -10.1% (active) | -16.9% (active) | 24 | 54.1% | 86.9% | -5.59% (active) | 81.6 |  | -24.6% (active) | 22.6% | 42.5% |  | 68.2% | 71.5 | 
CN(C)[C@@H]1C(=O)C(C(=O)NCc2nc3[nH]cnc(=S)c3[nH]2)=C(O)[C@@]2(O)C(=O)C3=C(O)c4c(O)cccc4[C@@](C)(O)[C@H]3C[C@@H]12 | 58.7 | 49.5 | 37.9 | 18.4% | 63.8% | 33.3% | 101% | 19.6 | 88% | 42.6% | 69.4% | 47.5 |  | 76.1% | 27.1% | 31.8% |  | 9.8% (active) | 25.2 | 
CC(O)CN1CC(O)=C(c2nc3ccccc3s2)C1=N (centres undefined) | 83 | 103 | 111 | 95.2% | 113% | 99.9% | 116% | 100 | 108% | 115% | 97.6% | 108 | 113% | 108% | 129% | 104% | 119% | 114% |  | 105%
CN(C)CCN1C(=O)c2cccc3c(N)ccc(c23)C1=O | 44.3 | 23.9 | 58.5 | 58.1% | -5.38% (active) | 7.81% (active) | 6.47% (active) | 36.9 | 8.15% (active) | 25.9% | 46.7% | 58.3 | 4.79% (active) | 17.5% | 21.4% | 19.4% | 9.42% (active) | 34.4% |  | 2.08% (active)
COc1ccc(C(=S)N2CCN(c3cccc(Cl)c3)CC2)cc1 | 101 | 113 | 98.3 | 98.5% | 96.7% | 108% | 91.7% | 97.1 | 141% | 121% | 138% | 101 | 160% | 102% | 111% | 92.2% | -2.46% (active) | 101% |  | 119%
CN1CCN=C1c1ccc(NC(=O)c2ccc(C(=O)Nc3ccc(C4=NCCN4C)cc3)cc2)cc1 | 90.2 | 98.6 | 92.2 | 97.8% | 91% | 87% | 101% | 101 | 99.6% | 119% | 80.6% | 103 |  | 111% | 92.9% | 94.1% |  | 95.9% | 82.5 | 
COc1ccc(C(=O)/C=C/c2cccnc2Nc2cc(OC)c(OC)c(OC)c2)cc1 | 59.2 | 41 |  | 48% | 5.28% (active) | 14.8% | 23.6% | 39.2 | 38.6% | 31.9% | 80.5% | 49 | 12.9% | 14.9% | 27.4% | 4.67% (active) | 35.8% | 42.7% | 49.3 | 
